Publication PMC7862700, “An all-to-all approach to the identification of sequence-specific readers for epigenetic DNA modifications on cytosine”

How the values were obtained:
Experiment in all cases: DAPPL (digital affinity profiling via proximity ligation, sequencing); 10 mM Tris-HCl pH 7.5, 50 mM NaCl, 1 mM DTT, 4% glycerol, room temperature, 30 min; GST-TFs on glutathione beads, 16-mer random dsDNA library, 0.1% formaldehyde crosslink after washing; high values mean tight binding
FLI1 = biological target: T1, FLI1 (Homo sapiens, UniProt Q01543 1-452); details: protein: recombinant; tags: N-terminal GST; dsDNA, one strand shown
T1 sequence: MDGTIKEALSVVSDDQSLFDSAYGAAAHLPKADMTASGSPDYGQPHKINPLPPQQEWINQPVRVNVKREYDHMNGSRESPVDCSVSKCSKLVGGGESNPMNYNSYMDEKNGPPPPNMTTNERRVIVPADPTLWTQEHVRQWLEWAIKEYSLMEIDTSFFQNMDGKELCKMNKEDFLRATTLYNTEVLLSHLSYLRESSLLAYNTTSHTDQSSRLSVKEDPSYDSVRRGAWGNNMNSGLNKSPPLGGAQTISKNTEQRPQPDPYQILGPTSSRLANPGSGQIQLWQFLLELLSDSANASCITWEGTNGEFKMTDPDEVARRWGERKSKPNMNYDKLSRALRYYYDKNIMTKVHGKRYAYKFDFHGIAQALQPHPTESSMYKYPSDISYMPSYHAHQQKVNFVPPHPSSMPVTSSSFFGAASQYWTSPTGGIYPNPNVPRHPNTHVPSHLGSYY
Procedure, shortened: (§1)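 Sequencing on an Illumina NextSeq500 followed washing, crosslinking with 0.1% formaldehyde, proximity ligation (BsaI/T4 ligase, 1 h, 37 °C) and PCR amplification of pools that had been incubated for 30 min at room temperature with 200 nmole of a random double-stranded 16-mer DNA library in Tris/NaCl/DTT/glycerol buffer. Each pool held DNA-barcoded human transcription factors, expressed in yeast as GST fusions and captured on glutathione beads, plus a tag-only sample. Binding signal is a hexamer's read frequency for a factor divided by its frequency in the tag-only sample.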

ELK1 = biological target: T2, ELK1 (Homo sapiens, UniProt P19419 1-428); details: protein: recombinant; tags: N-terminal GST; dsDNA, one strand shown
T2 sequence: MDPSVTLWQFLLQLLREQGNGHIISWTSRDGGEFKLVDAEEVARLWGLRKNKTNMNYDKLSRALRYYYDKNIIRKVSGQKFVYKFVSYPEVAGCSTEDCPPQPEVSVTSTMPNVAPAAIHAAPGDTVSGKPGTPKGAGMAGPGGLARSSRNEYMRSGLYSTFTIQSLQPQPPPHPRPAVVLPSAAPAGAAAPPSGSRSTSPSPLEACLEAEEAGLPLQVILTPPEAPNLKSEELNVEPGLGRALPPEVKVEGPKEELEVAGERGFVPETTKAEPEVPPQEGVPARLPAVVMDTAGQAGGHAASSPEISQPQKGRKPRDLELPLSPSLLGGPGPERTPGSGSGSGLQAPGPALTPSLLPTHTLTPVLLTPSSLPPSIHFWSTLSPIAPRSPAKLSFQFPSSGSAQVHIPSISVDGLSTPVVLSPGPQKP
Procedure, shortened: as §1

GABPA = biological target: T3, GABPA (Homo sapiens, UniProt Q06546 1-454); details: protein: recombinant; tags: N-terminal GST; dsDNA, one strand shown
T3 sequence: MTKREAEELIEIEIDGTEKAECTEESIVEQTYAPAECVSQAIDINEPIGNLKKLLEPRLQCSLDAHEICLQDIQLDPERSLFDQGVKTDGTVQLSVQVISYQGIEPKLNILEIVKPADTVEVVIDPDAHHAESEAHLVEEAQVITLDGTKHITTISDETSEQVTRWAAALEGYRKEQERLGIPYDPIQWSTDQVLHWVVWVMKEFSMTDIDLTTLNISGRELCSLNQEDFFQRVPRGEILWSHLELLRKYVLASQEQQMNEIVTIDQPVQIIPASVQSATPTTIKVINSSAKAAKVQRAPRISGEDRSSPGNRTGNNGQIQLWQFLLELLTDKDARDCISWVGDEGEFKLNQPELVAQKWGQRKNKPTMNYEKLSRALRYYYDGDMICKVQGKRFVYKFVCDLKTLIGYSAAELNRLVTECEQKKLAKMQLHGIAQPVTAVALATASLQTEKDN
Procedure, shortened: as §1

ERG = biological target: T4, ERG (Homo sapiens, UniProt P11308 1-479); details: protein: recombinant; tags: N-terminal GST; dsDNA, one strand shown
T4 sequence: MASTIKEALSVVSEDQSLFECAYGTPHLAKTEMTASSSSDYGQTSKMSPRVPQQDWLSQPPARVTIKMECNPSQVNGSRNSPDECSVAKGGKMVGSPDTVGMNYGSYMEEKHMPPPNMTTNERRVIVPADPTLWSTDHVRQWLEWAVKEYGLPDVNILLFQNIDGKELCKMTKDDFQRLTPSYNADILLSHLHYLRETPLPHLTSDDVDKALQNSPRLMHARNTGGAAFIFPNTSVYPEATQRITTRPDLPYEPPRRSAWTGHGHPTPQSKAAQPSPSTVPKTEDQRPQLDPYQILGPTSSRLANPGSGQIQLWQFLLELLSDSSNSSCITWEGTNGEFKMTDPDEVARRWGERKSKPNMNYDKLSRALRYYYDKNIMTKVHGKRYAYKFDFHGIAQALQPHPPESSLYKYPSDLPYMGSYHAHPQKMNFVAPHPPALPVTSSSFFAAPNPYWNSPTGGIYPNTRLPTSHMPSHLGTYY
Procedure, shortened: as §1

ELF1 = ELF1 (Homo sapiens, UniProt P32519 1-619); details: protein: recombinant; tags: N-terminal GST; dsDNA, one strand shown
Chain of ELF1 (P32519 whole entry): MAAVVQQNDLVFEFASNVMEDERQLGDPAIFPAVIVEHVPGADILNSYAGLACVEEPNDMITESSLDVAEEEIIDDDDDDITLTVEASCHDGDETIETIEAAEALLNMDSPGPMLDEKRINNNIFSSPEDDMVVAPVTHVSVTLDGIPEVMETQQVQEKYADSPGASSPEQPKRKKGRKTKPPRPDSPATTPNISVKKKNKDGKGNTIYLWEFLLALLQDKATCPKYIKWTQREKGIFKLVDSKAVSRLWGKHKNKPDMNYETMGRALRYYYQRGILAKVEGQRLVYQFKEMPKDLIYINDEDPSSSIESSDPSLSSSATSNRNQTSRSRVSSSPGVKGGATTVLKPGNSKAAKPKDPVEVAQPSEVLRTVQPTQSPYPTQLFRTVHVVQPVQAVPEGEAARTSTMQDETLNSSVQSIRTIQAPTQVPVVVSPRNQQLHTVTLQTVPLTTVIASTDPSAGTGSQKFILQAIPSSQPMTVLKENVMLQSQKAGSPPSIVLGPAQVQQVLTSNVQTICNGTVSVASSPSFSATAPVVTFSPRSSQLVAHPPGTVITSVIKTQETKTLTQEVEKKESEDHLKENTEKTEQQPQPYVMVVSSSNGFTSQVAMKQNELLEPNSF
Procedure, shortened: as §1

EHF = biological target: T5, EHF (Homo sapiens, UniProt Q9NZC4 1-300); details: protein: recombinant; tags: N-terminal GST; dsDNA, one strand shown
T5 sequence: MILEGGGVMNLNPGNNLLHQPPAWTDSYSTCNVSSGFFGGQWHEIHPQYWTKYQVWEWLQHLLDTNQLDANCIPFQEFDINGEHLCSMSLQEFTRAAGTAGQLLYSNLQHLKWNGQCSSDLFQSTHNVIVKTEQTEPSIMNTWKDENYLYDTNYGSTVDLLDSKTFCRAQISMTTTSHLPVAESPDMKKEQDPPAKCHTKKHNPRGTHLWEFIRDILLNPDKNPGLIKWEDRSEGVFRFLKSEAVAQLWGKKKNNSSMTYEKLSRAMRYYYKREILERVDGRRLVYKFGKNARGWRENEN
Procedure, shortened: as §1

SPI1 = SPI1 (Homo sapiens, UniProt P17947 1-270); details: protein: recombinant; tags: N-terminal GST; dsDNA, one strand shown
Procedure, shortened: as §1

SPIB = SPIB (Homo sapiens, UniProt Q01892 1-262); details: protein: recombinant; tags: N-terminal GST; dsDNA, one strand shown
Chain of SPIB (Q01892 whole entry): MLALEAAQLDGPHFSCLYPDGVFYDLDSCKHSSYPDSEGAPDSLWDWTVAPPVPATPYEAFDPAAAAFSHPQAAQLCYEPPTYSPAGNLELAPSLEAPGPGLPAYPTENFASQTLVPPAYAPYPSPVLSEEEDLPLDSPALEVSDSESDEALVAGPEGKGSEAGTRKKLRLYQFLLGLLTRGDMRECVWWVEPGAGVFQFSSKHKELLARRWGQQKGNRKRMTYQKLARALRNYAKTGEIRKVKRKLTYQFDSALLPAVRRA
Procedure, shortened: as §1

ELK3 = biological target: T6, ELK3 (Homo sapiens, UniProt P41970 1-407); details: protein: recombinant; tags: N-terminal GST; dsDNA, one strand shown
T6 sequence: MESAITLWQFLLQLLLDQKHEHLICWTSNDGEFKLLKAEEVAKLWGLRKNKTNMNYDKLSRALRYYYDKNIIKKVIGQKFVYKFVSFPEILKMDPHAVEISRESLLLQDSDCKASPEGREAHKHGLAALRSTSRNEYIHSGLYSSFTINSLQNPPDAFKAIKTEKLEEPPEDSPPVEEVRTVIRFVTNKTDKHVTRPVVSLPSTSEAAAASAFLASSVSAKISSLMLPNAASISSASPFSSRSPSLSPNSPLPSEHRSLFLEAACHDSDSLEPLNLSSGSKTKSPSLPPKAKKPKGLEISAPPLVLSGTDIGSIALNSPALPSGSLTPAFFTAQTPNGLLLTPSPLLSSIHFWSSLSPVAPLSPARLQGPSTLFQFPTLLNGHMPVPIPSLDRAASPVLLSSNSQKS
Procedure, shortened: as §1

FEV = biological target: T7, FEV (Homo sapiens, UniProt Q99581 1-238); details: protein: recombinant; tags: N-terminal GST; dsDNA, one strand shown
T7 sequence: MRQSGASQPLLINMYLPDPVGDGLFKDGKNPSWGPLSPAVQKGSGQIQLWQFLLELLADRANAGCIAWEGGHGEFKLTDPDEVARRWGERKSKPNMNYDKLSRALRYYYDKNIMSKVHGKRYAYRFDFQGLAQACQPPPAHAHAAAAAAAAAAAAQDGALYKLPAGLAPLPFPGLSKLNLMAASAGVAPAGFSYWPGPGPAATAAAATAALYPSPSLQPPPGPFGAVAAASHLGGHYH
Procedure, shortened: as §1

ETV5 = ETV5 (Homo sapiens, UniProt P41161 1-510); details: protein: recombinant; tags: N-terminal GST; dsDNA, one strand shown
Chain of ETV5 (P41161 whole entry): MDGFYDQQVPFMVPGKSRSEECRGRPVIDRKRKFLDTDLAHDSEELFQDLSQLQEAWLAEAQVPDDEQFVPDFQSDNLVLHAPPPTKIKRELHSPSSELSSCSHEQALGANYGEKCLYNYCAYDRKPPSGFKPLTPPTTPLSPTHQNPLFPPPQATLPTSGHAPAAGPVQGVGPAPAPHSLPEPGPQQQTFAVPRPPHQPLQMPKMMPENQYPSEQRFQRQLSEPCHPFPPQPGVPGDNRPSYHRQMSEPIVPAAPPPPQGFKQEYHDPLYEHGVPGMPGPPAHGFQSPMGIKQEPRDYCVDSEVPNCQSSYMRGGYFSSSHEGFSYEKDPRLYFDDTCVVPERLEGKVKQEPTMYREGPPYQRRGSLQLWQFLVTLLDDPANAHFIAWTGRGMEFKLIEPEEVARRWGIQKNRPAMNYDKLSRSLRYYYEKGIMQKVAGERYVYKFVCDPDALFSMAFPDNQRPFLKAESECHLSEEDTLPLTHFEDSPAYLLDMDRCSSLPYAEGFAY
Procedure, shortened: as §1

HSF1 = HSF1 (Homo sapiens, UniProt Q00613 1-529); details: protein: recombinant; tags: N-terminal GST; chain copies: 3; dsDNA, one strand shown
Chain of HSF1 (Q00613 whole entry): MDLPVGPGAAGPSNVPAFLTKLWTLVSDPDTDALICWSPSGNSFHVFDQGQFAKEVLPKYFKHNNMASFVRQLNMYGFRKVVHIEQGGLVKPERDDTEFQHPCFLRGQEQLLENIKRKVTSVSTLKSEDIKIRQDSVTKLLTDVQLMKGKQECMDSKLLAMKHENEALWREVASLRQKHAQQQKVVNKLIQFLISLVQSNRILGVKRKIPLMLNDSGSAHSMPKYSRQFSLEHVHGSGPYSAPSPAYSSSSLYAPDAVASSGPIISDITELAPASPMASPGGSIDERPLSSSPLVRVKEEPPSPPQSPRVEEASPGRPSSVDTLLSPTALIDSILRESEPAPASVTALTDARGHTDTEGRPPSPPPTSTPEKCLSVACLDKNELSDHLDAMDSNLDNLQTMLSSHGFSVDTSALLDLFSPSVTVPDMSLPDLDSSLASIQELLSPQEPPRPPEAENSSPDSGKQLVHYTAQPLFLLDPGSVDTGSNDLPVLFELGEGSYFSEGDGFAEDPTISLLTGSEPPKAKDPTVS
Procedure, shortened: as §1

SPIC = biological target: T8, SPIC (Homo sapiens, UniProt Q8N5J4 1-248); details: protein: recombinant; tags: N-terminal GST; dsDNA, one strand shown
T8 sequence: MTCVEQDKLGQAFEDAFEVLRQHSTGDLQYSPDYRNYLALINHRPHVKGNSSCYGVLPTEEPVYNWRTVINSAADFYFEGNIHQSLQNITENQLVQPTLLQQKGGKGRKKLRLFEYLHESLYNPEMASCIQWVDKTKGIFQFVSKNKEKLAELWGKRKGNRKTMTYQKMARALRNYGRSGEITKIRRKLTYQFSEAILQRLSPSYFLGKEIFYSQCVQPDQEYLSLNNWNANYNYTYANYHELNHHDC
Procedure, shortened: as §1

ELF4 = ELF4 (Homo sapiens, UniProt Q99607 1-663); details: protein: recombinant; tags: N-terminal GST; dsDNA, one strand shown
Chain of ELF4 (Q99607 whole entry): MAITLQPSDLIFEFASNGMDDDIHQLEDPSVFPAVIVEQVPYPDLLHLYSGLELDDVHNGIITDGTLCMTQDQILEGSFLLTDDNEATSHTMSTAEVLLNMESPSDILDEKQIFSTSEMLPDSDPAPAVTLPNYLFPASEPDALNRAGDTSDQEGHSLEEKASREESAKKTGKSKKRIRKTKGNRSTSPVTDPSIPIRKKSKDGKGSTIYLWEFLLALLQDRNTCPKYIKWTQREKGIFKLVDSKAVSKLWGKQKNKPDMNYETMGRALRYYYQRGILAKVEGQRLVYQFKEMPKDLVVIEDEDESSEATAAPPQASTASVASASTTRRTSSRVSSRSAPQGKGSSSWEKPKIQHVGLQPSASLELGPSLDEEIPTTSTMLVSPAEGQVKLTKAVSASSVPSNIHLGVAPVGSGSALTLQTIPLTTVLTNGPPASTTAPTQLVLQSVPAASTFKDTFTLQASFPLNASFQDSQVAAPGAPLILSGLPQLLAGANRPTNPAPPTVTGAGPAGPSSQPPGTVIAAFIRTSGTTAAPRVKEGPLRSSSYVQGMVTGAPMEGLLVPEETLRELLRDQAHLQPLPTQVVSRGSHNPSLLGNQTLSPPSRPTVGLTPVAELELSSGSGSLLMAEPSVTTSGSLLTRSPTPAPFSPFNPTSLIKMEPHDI
Procedure, shortened: as §1

ELK4 = biological target: T9, ELK4 (Homo sapiens, UniProt P28324-2 1-405); details: protein: recombinant; tags: N-terminal GST; dsDNA, one strand shown
T9 sequence: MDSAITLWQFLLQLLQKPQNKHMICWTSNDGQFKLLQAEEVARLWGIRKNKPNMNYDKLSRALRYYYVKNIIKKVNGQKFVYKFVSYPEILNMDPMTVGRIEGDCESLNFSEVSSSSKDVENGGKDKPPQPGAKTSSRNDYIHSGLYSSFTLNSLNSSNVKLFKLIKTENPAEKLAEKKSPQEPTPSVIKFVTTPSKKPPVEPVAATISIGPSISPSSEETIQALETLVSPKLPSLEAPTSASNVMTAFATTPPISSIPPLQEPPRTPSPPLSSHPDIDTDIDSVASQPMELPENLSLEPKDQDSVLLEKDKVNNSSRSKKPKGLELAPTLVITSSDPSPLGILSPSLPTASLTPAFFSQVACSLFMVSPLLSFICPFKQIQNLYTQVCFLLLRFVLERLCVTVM
Procedure, shortened: as §1

ETV2 = biological target: T10, ETV2 (Homo sapiens, UniProt O00321 1-342); details: protein: recombinant; tags: N-terminal GST; dsDNA, one strand shown
T10 sequence: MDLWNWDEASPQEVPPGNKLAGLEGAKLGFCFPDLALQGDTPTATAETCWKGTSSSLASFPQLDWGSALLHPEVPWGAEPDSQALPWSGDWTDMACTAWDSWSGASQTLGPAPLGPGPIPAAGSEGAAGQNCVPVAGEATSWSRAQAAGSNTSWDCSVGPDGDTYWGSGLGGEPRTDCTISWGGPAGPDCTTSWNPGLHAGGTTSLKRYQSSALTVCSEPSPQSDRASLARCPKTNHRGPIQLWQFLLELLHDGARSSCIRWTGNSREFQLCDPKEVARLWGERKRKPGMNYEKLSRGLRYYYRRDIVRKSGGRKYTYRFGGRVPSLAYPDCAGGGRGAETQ
Procedure, shortened: as §1

ELF3 = biological target: T11, ELF3 (Homo sapiens, UniProt P78545 1-371); details: protein: recombinant; tags: N-terminal GST; dsDNA, one strand shown
T11 sequence: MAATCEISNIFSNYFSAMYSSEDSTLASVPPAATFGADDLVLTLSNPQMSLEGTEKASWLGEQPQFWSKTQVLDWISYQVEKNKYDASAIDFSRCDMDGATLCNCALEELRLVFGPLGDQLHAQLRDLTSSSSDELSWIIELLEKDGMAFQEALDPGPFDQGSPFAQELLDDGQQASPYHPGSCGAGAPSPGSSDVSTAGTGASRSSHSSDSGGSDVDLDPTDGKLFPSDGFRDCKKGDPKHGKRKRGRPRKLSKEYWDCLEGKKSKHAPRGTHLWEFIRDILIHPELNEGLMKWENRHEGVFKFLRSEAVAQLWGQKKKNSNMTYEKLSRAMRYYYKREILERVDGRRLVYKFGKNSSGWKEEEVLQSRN
Procedure, shortened: as §1

CRX = CRX (Homo sapiens, UniProt O43186 1-299); details: protein: recombinant; tags: N-terminal GST; dsDNA, one strand shown
Chain of CRX (O43186 whole entry): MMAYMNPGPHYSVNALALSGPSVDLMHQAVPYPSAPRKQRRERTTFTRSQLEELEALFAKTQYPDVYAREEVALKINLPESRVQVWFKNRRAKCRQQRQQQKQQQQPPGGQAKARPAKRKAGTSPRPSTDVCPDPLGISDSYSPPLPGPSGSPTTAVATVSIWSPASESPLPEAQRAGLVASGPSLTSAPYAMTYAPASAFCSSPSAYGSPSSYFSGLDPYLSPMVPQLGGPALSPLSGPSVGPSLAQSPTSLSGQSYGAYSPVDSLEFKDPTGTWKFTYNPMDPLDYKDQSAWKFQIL
Procedure, shortened: as §1

ETV1 = ETV1 (Homo sapiens, UniProt P50549 1-477); details: protein: recombinant; tags: N-terminal GST; dsDNA, one strand shown
Chain of ETV1 (P50549 whole entry): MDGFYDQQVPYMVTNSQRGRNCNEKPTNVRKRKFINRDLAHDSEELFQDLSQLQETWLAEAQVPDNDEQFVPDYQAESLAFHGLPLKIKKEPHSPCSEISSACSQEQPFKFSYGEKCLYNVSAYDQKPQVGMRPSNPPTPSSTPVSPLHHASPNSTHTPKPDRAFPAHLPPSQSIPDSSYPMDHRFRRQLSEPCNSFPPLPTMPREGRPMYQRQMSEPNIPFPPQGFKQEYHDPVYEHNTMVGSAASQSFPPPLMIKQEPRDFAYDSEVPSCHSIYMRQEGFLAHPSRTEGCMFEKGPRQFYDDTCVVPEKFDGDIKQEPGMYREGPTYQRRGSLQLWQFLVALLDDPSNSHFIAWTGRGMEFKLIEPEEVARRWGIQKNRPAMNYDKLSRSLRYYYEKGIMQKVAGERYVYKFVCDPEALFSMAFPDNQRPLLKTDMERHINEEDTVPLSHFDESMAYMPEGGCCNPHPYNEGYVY
Procedure, shortened: as §1

Q: CTCGAG was tested. Which binding signal (FLI1) did it give?
A: 1.23 fold enrichment (6-mer frequency, TF over GST control)

Q: What about the binding signal (ELK1) of the same sequence?
A: 1.34 fold enrichment (6-mer frequency, TF over GST control)

Q: What about the binding signal (GABPA) of the same sequence?
A: 1.35 fold enrichment (6-mer frequency, TF over GST control)

Q: What about the binding signal (ERG) of the same sequence?
A: 1.31 fold enrichment (6-mer frequency, TF over GST control)

Q: What about the binding signal (ELF1) of the same sequence?
A: 1.28 fold enrichment (6-mer frequency, TF over GST control)

Q: And the binding signal (EHF)?
A: 1.21 fold enrichment (6-mer frequency, TF over GST control)

Q: What about the binding signal (SPI1) of the same sequence?
A: 1.35 fold enrichment (6-mer frequency, TF over GST control)

Q: What about the binding signal (SPIB) of the same sequence?
A: 1.31 fold enrichment (6-mer frequency, TF over GST control)

Q: What about the binding signal (ELK3) of the same sequence?
A: 1.18 fold enrichment (6-mer frequency, TF over GST control)

Q: And the binding signal (FEV)?
A: 1.2 fold enrichment (6-mer frequency, TF over GST control)

Q: And the binding signal (ETV5)?
A: 1.26 fold enrichment (6-mer frequency, TF over GST control)

Q: What about the binding signal (HSF1) of the same sequence?
A: 2 fold enrichment (6-mer frequency, TF over GST control)

Q: And the binding signal (SPIC)?
A: 1.44 fold enrichment (6-mer frequency, TF over GST control)

Q: What about the binding signal (ELF4) of the same sequence?
A: 1.34 fold enrichment (6-mer frequency, TF over GST control)

Q: And the binding signal (ELK4)?
A: 1.31 fold enrichment (6-mer frequency, TF over GST control)

Q: And the binding signal (ETV2)?
A: 1.64 fold enrichment (6-mer frequency, TF over GST control)

Q: What about the binding signal (ELF3) of the same sequence?
A: 1.3 fold enrichment (6-mer frequency, TF over GST control)

Q: And the binding signal (CRX)?
A: 1.26 fold enrichment (6-mer frequency, TF over GST control)

Q: And the binding signal (ETV1)?
A: 1.2 fold enrichment (6-mer frequency, TF over GST control)
